# Several values for one entry are separate records, joined by “and”; a condition that tells them apart may be missing. Identical values can stand only once. Inconclusive results are not listed. A call without a number means that no potency is given here. More than one record can exist for a structure, and the calls need not agree. Activity calls are given as the source filed them. The call rests on the fitted dose curve; in most records, active means well fitted cell-killing curve with a large enough effect in the repeat runs; inconclusive means weak or mixed curves, or effect the other way; inactive means flat fitted curve, though single readings scatter.
# Experiment: qHTS RealTime-Glo MT Cell Viability Assay in HEK293 cells - 24 hour (AID 1224886); further: nearly all actives have a fitted effect of over 50% in size; on activity change, negative = cytotoxicity: top concentration of the series differs between compounds
# Details: RealTime-Glo luminescence; series mostly up to 76.8 µM; activity change, negative = cytotoxicity: at the top concentration
# Excerpt: National Center for Advancing Translational Sciences [NCATS]
# NIH Chemical Genomics Center [NCGC]
# U.S. Environmental Protection Agency [EPA]
# National Institutes of Environmental Health Sciences [NIEHS]
# National Toxicology Program [NTP]
# U.S. Food and Drug Administration [FDA]
# Measure of cell viability is critical in the cell-base assay. Analysis of cell viability is necessary for the characterization of cell responses to cytotoxic drugs and environmental stress. A RealTime-Glo MT Cell Viability Assay to monitor cell viability in real time of continues cell culture during 40 hours of compound treatment was used to screen Tox21 10K library compounds in Hek293 cells. The RealTime-Glo MT Cell Viability Assay is a nonlytic, homogeneous, bioluminescent method to measure cell viability in real time using a simple, plate-based method. The assay involves adding NanoLuc luciferase and a cell-permeant prosubstrate to cells in culture. Viable cells reduce the proprietary prosubstrate to generate a substrate for NanoLuc luciferase. This substrate diffuses from cells into the surrounding culture medium, where it is rapidly used by the NanoLuc Enzyme to produce a luminescent signal. The signal correlates with the number of viable cells, making the assay well suited for cytotoxicity studies.
# Tox21 Assay Protocol Summary:
# The mixture of Hek293 cell suspension and reagents were dispensed at 600cells/6 ul/well in 1536-well tissue culture treated black solid bottom plates using a Multidrop dispenser. After the assay plates were incubated at a 37 C/5% CO2 incubator for 5 hours, 23 nL of compounds dissolved in DMSO, positive and negative controls was transferred to the assay plate by a pintool work station. The plates were incubated at 37 C for 40 hours. The luminescence intensity were measured at 0h, 8h, 16h, 24h, 32h and 40h time points using ViewLux plate reader during compound treatment.
# Potency means the concentration at half of the fitted maximal effect.
Structure (SMILES),Potency,"activity change, negative = cytotoxicity"
c1ccc2ccccc2c1,inactive,–
C=C(C)C(=O)OCCC[Si](OC)(OC)OC,inactive,–
C=C(C)C(=O)OCCCCCC,inactive,–
CC1=CC[C@H]2C[C@@H]1C2(C)C,inactive,–
Nc1cc(-c2ccncc2)c[nH]c1=O,inactive,–
NCc1cccc(CN)c1,inactive,–
Cc1ccc(C(=O)O)o1,inactive,–
CCCCC(CC)COC(=O)/C=C\C(=O)OCC(CC)CCCC (stereo not given),inactive,–
OC[C@@H](O)[C@H](O)[C@H](O)[C@@H](O)CO,inactive,–
CNC[C@H](O)[C@@H](O)[C@H](O)[C@H](O)CO,inactive,–
CCC(=O)O,inactive,–
Nc1nc2ncc(CNc3ccc(C(=O)N[C@@H](CCC(=O)O)C(=O)O)cc3)nc2c(=O)[nH]1,inactive,–
C=C(C)C(=O)OCC(CC)(COC(=O)C(=C)C)COC(=O)C(=C)C,inactive,–
CCCCCCC(C)(C)S,inactive,–
CCOC(=O)[C@H](CCc1ccccc1)N[C@@H](C)C(=O)N1Cc2ccccc2C[C@H]1C(=O)O,inactive,–
Oc1ccc(OCc2ccccc2)cc1,853 nM (active) and inactive,–
CCOC(=O)/C=C\C(=O)OCC,inactive,–
CCCCCCOC(C)=O,inactive,–
Nc1c(S(=O)(=O)O)cc(Br)c2c1C(=O)c1ccccc1C2=O,–,2.9% [at 35.3 µM] (inactive)
O=C(c1ccc(O)cc1)c1ccc(O)cc1O,–,-12.6% (inactive)

Structure (SMILES),Potency,"activity change, negative = cytotoxicity"
CCc1ccccc1O,–,-0.579% (inactive)
Cn1c([N+](=O)[O-])cnc1COC(N)=O,inactive,–
O=S(=O)(O)c1cc(S(=O)(=O)O)c2c(N=Nc3ccccc3)c(O)ccc2c1,–,-21.1% (inactive)
OCC1CCCO1 (stereo not given),inactive,–
CC(C)n1c(/C=C/[C@@H](O)C[C@@H](O)CC(=O)O)c(-c2ccc(F)cc2)c2ccccc21,inactive,–
CCCCC(CC)COC(=O)CCCCCCCC(=O)OCC(CC)CCCC (stereo not given),24.5 µM (active) and inactive,–
CS(=O)(=O)c1ccc([C@@H](O)[C@@H](CO)NC(=O)C(Cl)Cl)cc1,inactive,–
NCCNCCNCCNCCN,inactive,–
Cc1ccc(N)c(S(=O)(=O)O)c1,inactive,–
CC1=C(/C=C/C(C)=C/C=C/C(C)=C/CO)C(C)(C)CCC1,inactive,–
CN(CCOc1ccc(CC2SC(=O)NC2=O)cc1)c1ccccn1 (stereo not given),–,1.95% [at 35.3 µM] (inactive)
CN(C)c1ccc(C(=N)c2ccc(N(C)C)cc2)cc1,3.42 µM (active) and 4.2 µM (active),–
CCCCCCCCC,inactive,–
COCC(C)O (stereo not given),inactive,–
CN(C)c1cccc(O)c1,inactive,–
O=S(=O)(O)CCS,inactive,–
CC(C)(C)C1CCC(O)CC1 (stereo not given),inactive,–
Clc1ccc(Cl)c(Cl)c1Cl,inactive,–
CC(C)(CO)COC(=O)C(C)(C)CO,inactive,–
Oc1ccc2ccccc2c1,inactive,–
